Source: PubChem BioAssay (Broad Institute)
This excerpt belongs to a sample that is enriched for hits.
Tgondii IFNg: T. gondii growth inhibition with IFN-gamma, primary screen, cell-based | 3.8% of 69,000 active | Toxoplasma gondii growth in IFN-gamma-treated host cells; stronger effect = lower value | AID 1259416, 2018 | activity change, negative = inhibition, % (test concentration not listed); in the data active = activity change below about -70%, passing the limit was not always enough;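 note: host cells are HeLa cells infected with Toxoplasma gondii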
* marks the source's active call; other numbers are inactive results; ! = not active in a repeat.

SMILES	Tgondii IFNg
COc1ccc(CNC(=O)N(C)C[C@H]2OCc3ccccc3-c3c(n(C)c4ccccc34)C(=O)N([C@H](C)CO)C[C@@H]2C)cc1	-51
CC/C(=C(/CC)c1ccc(O)cc1)c1ccc(O)cc1	-51
CCc1ccc(N2CC(C(=O)Oc3ccccc3OC)CC2=O)cc1 (centres undefined)	-6
CC(=O)c1sccc1NC(=O)CCC(=O)O	101
Cc1cc2nc(C(=O)N[C@H]3C[C@H]4C(=O)N(C)CC(=O)N4C3)cc(C)n2n1	0
O=C(NCCc1c[nH]c2ccc(Cl)cc12)c1sc2ncccc2c1-n1cccc1	423
CCOC1C2CCC1N(S(=O)(=O)c1ccc(OC)cc1)C2 (centres undefined)	41
COc1ccc(CN(C)C[C@H]2OCCCC[C@H](C)Oc3ccc(NC(=O)C4CCCCC4)cc3C(=O)N([C@@H](C)CO)C[C@@H]2C)cc1	271
COc1cc(C(=O)N2CCc3c([nH]c4ccccc34)C2c2ccccc2)cc(OC)c1OC (centres undefined)	177
COc1ccc(OC)c(CN(C(=O)c2ccc(C)cc2)C2(C(=O)NCc3ccccc3)CCN(C(C)=O)CC2)c1	-4
Cc1cc(C)cc(NC(=O)CSc2nnnn2-c2ccc3c(c2)OCO3)c1	-13
COc1ccccc1-c1nc(Cn2nnc(-c3nc(-c4ccccc4Cl)no3)c2C)c(C)o1	4
CC(C)CN1C[C@@H]2CCN(C(=O)NC3CCCC3)CC[C@H]2S1(=O)=O	-55
CS(=O)(=O)N(Cc1ccco1)CC(O)Cn1c2ccccc2c2ccccc21 (centres undefined)	4
O=C(CCC1CCCO1)Nc1ncc(Cc2cccc(C(F)(F)F)c2)s1 (centres undefined)	-99*
O=C(C[C@H]1CC[C@H]2[C@@H](COC[C@H](O)CN2C(=O)Nc2ccc(Cl)cc2)O1)NCC1CCCCC1	6
Cc1ccc(CNC(=O)CN2C(=O)CCc3cc(S(=O)(=O)N4CCCC4)ccc32)cc1	8
O=c1cc(-c2ccccc2)oc2c(O)c(O)ccc12	-92*
Cc1ccc(S(=O)(=O)N2CCC3(CC(C(=O)NCC(C)C)=NO3)C2)cc1 (centres undefined)	0
Cc1c2oc3c(C)ccc(C(=O)OC(C)C4NC(=O)C(C(C)C)N(C)C(=O)CN(C)C(=O)C5CCCN5C(=O)C(C(C)C)NC4=O)c3nc-2c(C(=O)OC(C)C2NC(=O)C(C(C)C)N(C)C(=O)CN(C)C(=O)C3CCCN3C(=O)C(C(C)C)NC2=O)c(N)c1=O (centres undefined)	-83*
COc1ccc2[nH]c(=O)c(CN(C(=O)c3ccco3)C(C)C)cc2c1	27
O=C(NC(=O)c1cnccc1C(F)(F)F)Nc1ccc(Cl)cc1Cl	-54
Cc1ccccc1S(=O)(=O)N1CC[C@@H]2[C@H](CO)Nc3ccc(-c4ccc(F)cc4)cc3[C@@H]21	-62
Cc1ccccc1C(NC(=O)c1cccc(N2CCCC2=O)c1)c1ccncc1 (centres undefined)	15
COc1cc([C@@H]2c3cc4c(cc3C(OC3OC5COC(C)OC5C(O)C3O)C3OCC(=O)[C@@H]32)OCO4)cc(OC)c1O (some centres undefined)	-81*
SMILES	Tgondii IFNg
CSc1cccc(NC(=O)CN2C(=O)CCc3cc(S(=O)(=O)N4CCCC4)ccc32)c1	2
Cc1cccc(C(=O)N2CCC3(CC2)Nc2ccc(Cl)cc2-n2cccc23)c1	-6
Cc1ccc2[nH]c3c(c2c1)CCNC31C(=O)Nc2ccccc21 (centres undefined)	36
Cc1nc(-c2cccc(F)c2)sc1CCNC(=O)c1ccc(Br)cc1	-50
O=C(NCc1ccc(F)cc1F)c1cc(-c2cnc(-c3cccnc3)nc2)cn1CC1CC1	9
Fc1ccc(Nc2nc(SCc3ccccc3Cl)nc3ccccc23)cc1F	-4
COC(=O)c1c(NCCO)c2cccc(Cl)c2[nH]c1=O	3
CC(=O)O[C@@]12CO[C@@H]1C[C@H](O)[C@@]1(C)C(=O)[C@H](O)C3=C(C)[C@@H](OC(=O)[C@H](O)[C@@H](NC(=O)OC(C)(C)C)c4ccccc4)C[C@@](O)([C@@H](OC(=O)c4ccccc4)C12)C3(C)C (some centres undefined)	-83*
Cc1ccc(Sc2ccc(NC(=O)Nc3ccc(OC(F)(F)F)cc3)cn2)cc1	-67
CCCNS(=O)(=O)c1ccc2c(c1)n(C)c(=O)n2C	32
CC(C)Oc1ccc(CNC(=O)c2nc(Nc3ccccc3)c3ccccc3n2)cc1	-11
Cc1oc(-c2ccc(NC(=O)c3ccccc3Cl)cc2)nc1Cn1cccn1	-100*
CC(C)Oc1ccc(NC(=O)c2cc(-c3cnc(-c4cccnc4)nc3)cn2C)cc1	-17
O=C(NCc1ccc2c(c1)OCO2)C1CC(=O)N(c2ccc(OCc3ccccc3)cc2)C1 (centres undefined)	7
Cc1[nH]cnc1-c1nccn1Cc1cc2ccc(F)cc2[nH]c1=O	-8
COCc1nc(NCCN2CCc3ccccc32)c2cnn(C)c2n1	-3
N#Cc1cc2c([nH]c1=O)CCCC2	-31
COc1cc(C(F)(F)F)nc2ccc(C#CCOC(=O)Nc3cccc(Cl)c3)cc12	-109*
COc1ccc(-c2cn(CC[C@@H]3CC[C@H](NC(=O)c4cnccn4)[C@H](CO)O3)nn2)cc1	-6
N#C[C@H]1N[C@@H](CO)[C@H]1c1ccc(C#Cc2ccccc2F)cc1	58
CCC(=O)NCCc1csc(C2CCCN(C(=O)/C=C/c3cccc(Cl)c3)C2)n1 (centres undefined)	-79*
O=C(C1CCOCC1)N1CC2(C1)[C@H](c1ccccc1)[C@@H](CO)N2C(=O)CC1CC1	61
COc1ccc(C(=O)NCCc2csc(-c3cccc(F)c3)n2)cc1OC	32
O=C(COCc1nnn2c1CNCCC2)N1CCCC1	1
O=C(C[C@H]1CC[C@H]2[C@@H](COC[C@@H](O)CN2C(=O)Cc2ccccc2)O1)NC1Cc2ccccc2C1	-3
SMILES	Tgondii IFNg
O=C1CCC(=O)N[C@@H](c2ccc3c(c2)OCO3)C/C=C\CCN1	-15
CCCn1c(=O)cc(N2CCN(C(=O)CC)CC2)c2cc(C)ccc21	-76*
CS(=O)(=O)N1CCC(C(=O)NC2(c3ccc4c(c3)OCO4)CCCC2)CC1	-11
Cc1ccc(CNC(=O)c2cncc(N(C)S(=O)(=O)c3ccccc3)c2)cc1	24
Cc1ccc(C2(CN3CCC(n4nc(C)cc4C)C3)CCNCC2)nc1 (centres undefined)	-2
Cc1nc(CN2CC3(CCN(C(=O)C4CC4)CC3)OCC2=O)cs1	3
O=C(NCCc1ccccc1)C1CCN(C2CCN(Cc3ccco3)CC2)CC1	-9
CC(=O)Nc1ccc(S(=O)(=O)N2CCC(n3cnc4cccnc43)CC2)cc1	-96*
COc1cc(N2CCC3O[C@@H](C(=O)NC(C)C)CC32)ncn1 (some centres undefined)	9
COc1cccc(-n2c(=O)c(C(=O)NC3CCCCC3)c(O)c3cccnc32)c1	-63
O=C(O)CN1CCC2(CCc3ccccc32)CC1	-21
FC(F)(F)c1ccc(-c2nnc3ccc(N4CCCCC4)nn23)cc1	-109*
CCOC(=O)c1c(C)c(NC(C)=O)c(C)n1C(C)=O	0
CCN1c2cc(C)ccc2-n2cccc2C12CCN(C(=O)Nc1cc(Cl)ccc1OC)CC2	-116*
CCS(=O)(=O)N1CCC2(CN(c3cnn(C)c3)C(=O)CN2C(C)=O)C1 (centres undefined)	10
O=C1COc2cc3c(cc2N1)C(c1cc(F)ccc1-n1cccn1)CC(=O)N3 (centres undefined)	-20
COC1C2CCC1N(S(=O)(=O)c1cccs1)C2 (centres undefined)	-77*
COc1ccc(CNS(=O)(=O)c2cc3c4c(c2)CCC(=O)N4CCC3)cc1	2
Cc1cc(C)n(-c2nnc(-c3ccccc3)c(-c3ccccc3)c2-c2ccccc2)n1	-22
CCOc1ccc(-c2nc(CN3CCN(C(=O)Nc4ccc(C)cc4)CC3)c(C)o2)cc1	-2
Cc1noc(-c2cc(=O)n(CC(=O)Nc3ccc(C)c(C)c3)c3ccccc23)n1	53
Cc1ccc(-c2coc(-c3ccc(NC(=O)Nc4ccc(F)cc4F)cc3)n2)cc1	14
FC(F)(F)c1cnc(CN2CCSCC2)c(Cl)c1	7
O=C(CCC1N=C2c3ccccc3N=C(SCc3ccc(F)cc3)N2C1=O)NC1CCCCC1 (centres undefined)	3
O=C1CC(c2cccc(Br)c2)c2cc3c(cc2N1)CCC3 (centres undefined)	-83*
NC(N)=NCCNS(=O)(=O)c1cccc2cnccc12	-49
